A short description of this test: basal HepG2 mitochondrial membrane potential changes, profiling panel, cell-based, JC-1 fluorescence, 24 h, 100 nL compound (AID 1167). Further: test concentration not given here. The following applies: higher = more signal.
Regarding `COC(=O)[C@@]1(Cc2ccccc2)[C@H]2c3cc(C(=O)N(C)C)n(Cc4c(CO)[nH]cc(C)c4=O)c3C[C@H]2CN1C(=O)c1ccccc1`, the z-score was found to be 1.34.

In turn, `CN(C)C(=O)[C@]1(CCS(=O)(=O)c2ccccc2)N=C(c2ccc(OCCCO)cc2)O[C@@H]1c1ccccc1N=[N+]=[N-]` gave a z-score of 0.621.

In the case of `CCCCCCc1nc(-c2cc(C)c(OC)c(C)c2)c(C)c2c1[Si](C(C)C)(C(C)C)OC2`, the z-score is 0.797.

For `CC(C)C[C@@H]1NC(=O)[C@@H]2C[C@H](C(=O)NCCCCCN)[C@H](c3ccc(O)cc3)N2C1=O`, the z-score is -0.502.

Regarding `C[C@H]1NC(=O)[C@@]23C(=O)N[C@@H](Cc4ccccc4)C2[C@H](C)[C@@]2(C)O[C@H]2C3/C=C/C/C=C\CNC(=O)[C@H](Cc2ccccc2)NC1=O` (stereo partly specified), the z-score was 0.88.

`C=CC[C@]1(C(=O)NCCN2CCOCC2)N=C(c2ccc(OCCCO)cc2)O[C@H]1c1ccccc1CN=[N+]=[N-]` returned a z-score of 2.76.

Take `O=C1O[C@H](c2ccccc2)[C@H](c2ccccc2)N2[C@H]1[C@@H](C(=O)Nc1nc3ccccc3s1)[C@]1(C(=O)Nc3ccccc31)[C@H]2c1ccc(OCCO)cc1`: the z-score was -1.99.

In turn, `CN1C(=O)C2C=CC(C(O)c3cccc(O)c3)N(Nc3ccccc3)C2C1=O` (stereo unspecified) had a z-score of -0.579.

Turning to `C=C(COC)/C(=C/C[C@H](OC(=O)c1ccncc1)c1ccccc1OCCO)c1cnc2ccccc2c1`, the z-score was determined as 1.23.

The molecule `[N-]=[N+]=Nc1ccccc1[C@@H]1OC(c2ccc(OCCCO)cc2)=N[C@]1(Cc1ccccc1)C(=O)NCC(O)CO` (stereo partly specified) had a z-score of 0.307.

For `CCOc1cc(C(O)C2C=CC3C(=O)N(C)C(=O)C3N2Nc2ccccc2)ccc1O` (stereo unspecified), the z-score is -1.48.

Source of the values: PubChem BioAssay.
